# Screening data from PubChem BioAssay.
# APP transl inh: APP translation inhibition. 0.82% of 190,000 active. SH-SY5Y APP 5'UTR-luciferase reporter, luminescence. inhibition, % at 2 µM;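 active means inhibition above a set limit, derived from the sample mean plus 3 SD, cut at about 45% in these data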
# KLF5 inh: inhibitors of KLF5 expression; DLD-1 KLF5 promoter-luciferase reporter, luminescence; AID 1700; 0.23% of 290,000 active; inhibition, % at 5 µM;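 active means inhibition above a per-plate limit of that plate's mean compound inhibition plus 3 SD, cut at about 60% in these data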;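 further: 0% = DMSO wells and 100% = LY294002 at 200 µM; higher means less KLF5 promoter-driven luciferase light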
# IEC-6 tox: kills IEC-6 intestinal cells in KLF5 counter-screen; IEC-6 cytotoxicity, luminescence viability; AID 1825; inhibition, % at 5 µM; 0.78% of 290,000 active; in the data active means inhibition above about 22%;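 further: 0% = plate median of test compound wells and 100% = cytotoxic reference compound wells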
# aSyn UTR inh: 5' untranslated region of α-synuclein, MLPCN primary screen | alpha-synuclein 5'UTR reporter, inhibitor activity | inhibition, % (tested at 7.5 µM) | 0.82% of 300,000 active | AID 1813; in the data active means inhibition above about 60%;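 further: H4 neuroglioblastoma cells stably carrying SNCA 5'UTR luciferase fusion; 0% = DMSO wells and 100% = positive control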
# Ba/F3 V617F tox: lowers viability of Ba/F3 cells expressing EpoR and JAK2V617F; AID 1446; ATP luminescence; inhibition, % at 5.6 µM; 1.1% of 220,000 active;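 active means inhibition above the campaign mean plus 3 SD over all tested compounds, cut at about 24% in these data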;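 further: cytokine-independent growth of Ba/F3 cells driven by EpoR plus mutant JAK2; 0% = DMSO-treated cells and 100% = JAK inhibitor I control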
# BaF3 parental: counter-screen for JAK2V617F inhibitors: parental Ba/F3 viability inhibitors; 1.1% of 220,000 active; CellTiter-Glo ATP luminescence; AID 1486; inhibition, % at 5.6 µM;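 active means inhibition above a per-campaign cutoff, the mean inhibition of all tested compounds plus 3 SD, cut at about 27% in these data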;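 further: 0% = DMSO wells and 100% = JAK Inhibitor I control wells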
# Starred values were filed as active, the others as inactive; . = no result given. The list is not random: actives were taken first. Their share in the collection is about 2.1%.
SMILES,APP transl inh,KLF5 inh,IEC-6 tox,aSyn UTR inh,Ba/F3 V617F tox,BaF3 parental
O=C(CSc1nnnn1-c1ccc(F)cc1)Nc1ccccc1F,.,-44,-4,5,.,.
Cc1nc2ccc(NC(=O)CSc3nnc(C)s3)cc2[nH]1,.,6,-10,1,.,.
COC(=O)Cc1[nH]n(-c2nc3ccccc3s2)c(=O)c1C(C)=Nc1ccc(C)cc1,-46,-14,-2,98*,0,5
CC1CCC(C(C)C)C(OCC(O)C[N+]2(C)CCCCC2)C1 (centres undefined),4,-33,2,11,28*,50*
CN1/C(=C\C=Nc2ccc3ccccc3c2)C(C)(C)c2ccccc21,-15,-13,14,.,48*,42*
Cc1cc(NC(=O)NC2(C(F)(F)F)Oc3ccc(Cl)cc3O2)no1 (centres undefined),38,-17,4,-55,51*,28*
COc1ccc(NC(C)=O)cc1S(=O)(=O)N1CCN(C/C=C/c2ccccc2)CC1,5,3,0,1,1,2
CC(C)(C)c1cc(Cl)c(O)c(NC(=S)NC(=O)c2cccnc2)c1,-10,40,7,80*,2,10
CC(C)(C)OC(=O)N1CCC[C@H]1C(=O)Nc1ccc(C#N)cc1,.,1,-7,-12,.,.
Cc1nc2cc(C)c(C)cc2s1,-10,-10,-3,-14,2,6
Cc1ccc(-n2nc3c(=O)n(CCCC(=O)NCC(C)c4ccccc4)nc(C)c3c2C)cc1 (centres undefined),.,1,13,46,.,.
COc1ccc(N2CCN(Cc3cc(=O)oc4cc(-c5ccccc5)c(O)cc34)CC2)cc1,31,2,-2,73*,1,6
COc1ccc(C(=O)C[n+]2cc(-c3ccc(OC)cc3)n3c2CCCC3)cc1,-16,3,5,5,65*,64*
COC(=O)c1c(NC(=O)c2nc3ccccc3s2)sc2c1CC(C)(C)NC2(C)C,5,-29,1,104*,-1,-4
O=C(O)c1ccc(N=N/C(=N\Nc2ccc(C(=O)O)cc2)c2ccccc2)cc1,.,.,.,-15,.,.
COc1cccc(CN2CCN(CCCc3ccccc3)C(CCO)C2)c1O (centres undefined),.,-5,-4,-15,.,.
CC(C)(C)Nc1nc(N2CCCC2)nc(N2CCCC2)n1,6,-22,1,68*,-2,1
CC(C)CCNC(=O)CCc1nnc(COc2ccccc2)o1,-17,-3,-2,-2,0,81*
CC(OC(=O)c1ccccc1Nc1ccc(SC(F)F)cc1)C(N)=O (centres undefined),8,7,28*,43,5,12
CSc1ccc(/C=N/Nc2cccc(C(=O)O)c2)cc1,8,-73,-8,.,1,2
O=C(Nc1nnc(S(=O)(=O)N2CCCCC2)s1)c1cccc(Br)c1,.,-36,5,-14,.,.
CCOC(=O)C1=C(C)N=C(SC)N(C)C1c1ccccc1 (centres undefined),14,-6,-1,2,-2,7
CCN(CC(=O)NCc1ccc(Cl)cc1)C(=O)CSCC(=O)Nc1cccc(C)c1,.,-16,-3,-3,.,.
COc1ccc(Cc2[nH]n3c(=O)cc(C)nc3c2-c2ccccc2)cc1,-13,-10,-2,9,-2,5
CCOP(=O)(/C(C#N)=C(\C)O)c1ccccc1 (centres undefined),-8,-17,1,-3,7,81*
SMILES,APP transl inh,KLF5 inh,IEC-6 tox,aSyn UTR inh,Ba/F3 V617F tox,BaF3 parental
CCc1ccc2nc(N=C(N)N)nc(C)c2c1,-14,22,8,48,50*,45*
CCOc1ccccc1C(=O)Nc1c[nH]c(=O)[nH]c1=O,.,-32,4,62*,.,.
O=C(N/N=C/c1ccsc1)c1cc(-c2ccncc2)nc2ccccc12,60*,-6,8,-11,2,1
CCCCc1cc(=O)oc2cc(OCC(=O)NC3CCN(Cc4ccccc4)CC3)ccc12,.,-15,-6,8,.,.
CCc1ccc(-c2nc(CSCC(=O)N3CCN(c4ccccn4)CC3)c(C)o2)cc1,14,7,-3,82*,2,4
CC(=O)Nc1ccc(NC(=O)C(C)OC(=O)C2CC3C=CC2C3)cc1 (centres undefined),11,-18,-6,4,2,57*
COc1ccc(CNC(=O)c2ccc3c(c2)NC(=O)C(C)S3)cc1 (centres undefined),.,-16,1,-11,-2,-4
Cc1nc(C)n(C(Oc2ccc(Cl)cc2Cl)C(=O)C(C)(C)C)n1 (centres undefined),.,.,.,8,.,.
O=P(O)(O)c1cc(-c2ccccc2)oc1-c1ccccc1,.,13,-5,-10,-1,28*
CCOc1ccc(C(=O)C[n+]2cccc3cc(C)ccc32)cc1,.,-10,1,5,.,.
CC1CN(c2ccc([N+](=O)[O-])c(NCCOc3ccccc3)c2)CC(C)N1 (centres undefined),.,-35,5,-21,.,.
O=c1c2ccc([N+](=O)[O-])c3cccc(c32)c2nc3ccccc3n12,-8,-9,8,79*,4,6
CCOC(=O)c1ccccc1Nc1cn(C(C)=O)c2ccccc12,-6,3,1,26,1,6
CCOC(=O)c1c(C)nc2sc(C(N)=O)c(N)c2c1-c1ccc(OC)cc1,64*,-13,0,17,-4,-1
CC1=C([N+](=O)[O-])C(c2cccc(Br)c2)C2=C(N1)c1ccccc1C2=O (centres undefined),86*,48,77*,90*,77*,76*
CCCCNc1ncnc2c1cnn2-c1ccc(Cl)cc1,34,-113,19,-137,4,9
Cc1ccc(-c2nc(CCNC(=O)c3ccco3)cs2)cc1,.,.,.,3,.,.
COC(=O)c1ccccc1NC(=O)NN1CCN(C)CC1,.,-41,-2,13,.,.
CCn1c(SC)nnc1-c1sc2cc(Cl)ccc2c1Cl,-5,-33,0,-38,2,40*
COc1cccc(/C=N/Nc2nc(Nc3ccccc3)nc(-n3nc(C)cc3C)n2)c1O,79*,12,12,57,1,6
CC1(C)Cc2c(c(N3CCOCC3)nc3sc4c(NCc5ccccc5)nnnc4c23)CS1,-16,-22,-4,68*,-3,4
COc1ccc(NS(=O)(=O)c2ccc(N3CCOCC3)c(NC(=O)c3ccc(F)cc3)c2)cc1,-12,-10,3,-12,38*,43*
COC(=O)c1ccc(NC(=O)Cn2c(-c3nonc3N)nc3ccccc32)cc1,12,-22,2,1,-4,1
CC#CCNCc1ccccc1,-2,-42,-6,11,2,35*
CCn1nnnc1SCC(=O)c1cccc(OC)c1,-5,-22,-2,31,0,45*
Cc1ccc(-c2cn(-c3ccc(SC(F)F)cc3)c3[n+]2CCC3)cc1,-9,-9,3,-3,67*,66*
CCc1n(CC(O)COC2CCCCC2)c2ccccc2[n+]1C (centres undefined),-4,-9,-2,-4,24*,57*
Cc1nn(C)c(C)c1CN(C)S(=O)(=O)c1ccc2ccccc2c1,47*,-23,14,.,46*,46*
Cc1nn(Cc2c(Cl)cccc2Cl)c(C)c1NC(=O)c1cn(-c2ccccc2)nc1-c1ccccc1,9,-20,-4,122*,-4,7
